Source: PubChem BioAssay (NCATS)
Records with an inconclusive call do not appear. A call without a number means that no potency is given here. The source made the active and inactive calls. Calls follow the shape of the dose curve; as a rule, active = well fitted inhibition curve with a large enough effect; inconclusive = small, poorly fitted or top-dose-only effect; inactive = flat fitted curve, though single readings scatter.

Each molecule was assayed against Voltage-gated inwardly rectifying potassium channel KCNH2 (Homo sapiens) (UniProt Q12809) (assay: qHTS Assay for Small Molecule Inhibitors of the Human hERG Channel Activity (AID 588834;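 also: lower thallium flux fluorescence means stronger hERG block; nearly all actives have a fitted effect of over 50% in size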)). Details: U2OS BacMam hERG, FluxOR thallium flux fluorescence; series mostly up to 46.1 µM.
Procedure, shortened: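 hERG-BacMam U2OS, 2000 cells/well; 0.7X FluxOR loading 1 hr RT dark; cpd ~10 min 37 °C; stim buffer; FDSS fluorescence 2 min @ 1 s; AC50 Hill fit.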
Potency is read from the fitted curve at half-maximal effect.

Voltage-gated inwardly rectifying potassium channel KCNH2 (Homo sapiens), sequence (Q12809 whole entry, looked up): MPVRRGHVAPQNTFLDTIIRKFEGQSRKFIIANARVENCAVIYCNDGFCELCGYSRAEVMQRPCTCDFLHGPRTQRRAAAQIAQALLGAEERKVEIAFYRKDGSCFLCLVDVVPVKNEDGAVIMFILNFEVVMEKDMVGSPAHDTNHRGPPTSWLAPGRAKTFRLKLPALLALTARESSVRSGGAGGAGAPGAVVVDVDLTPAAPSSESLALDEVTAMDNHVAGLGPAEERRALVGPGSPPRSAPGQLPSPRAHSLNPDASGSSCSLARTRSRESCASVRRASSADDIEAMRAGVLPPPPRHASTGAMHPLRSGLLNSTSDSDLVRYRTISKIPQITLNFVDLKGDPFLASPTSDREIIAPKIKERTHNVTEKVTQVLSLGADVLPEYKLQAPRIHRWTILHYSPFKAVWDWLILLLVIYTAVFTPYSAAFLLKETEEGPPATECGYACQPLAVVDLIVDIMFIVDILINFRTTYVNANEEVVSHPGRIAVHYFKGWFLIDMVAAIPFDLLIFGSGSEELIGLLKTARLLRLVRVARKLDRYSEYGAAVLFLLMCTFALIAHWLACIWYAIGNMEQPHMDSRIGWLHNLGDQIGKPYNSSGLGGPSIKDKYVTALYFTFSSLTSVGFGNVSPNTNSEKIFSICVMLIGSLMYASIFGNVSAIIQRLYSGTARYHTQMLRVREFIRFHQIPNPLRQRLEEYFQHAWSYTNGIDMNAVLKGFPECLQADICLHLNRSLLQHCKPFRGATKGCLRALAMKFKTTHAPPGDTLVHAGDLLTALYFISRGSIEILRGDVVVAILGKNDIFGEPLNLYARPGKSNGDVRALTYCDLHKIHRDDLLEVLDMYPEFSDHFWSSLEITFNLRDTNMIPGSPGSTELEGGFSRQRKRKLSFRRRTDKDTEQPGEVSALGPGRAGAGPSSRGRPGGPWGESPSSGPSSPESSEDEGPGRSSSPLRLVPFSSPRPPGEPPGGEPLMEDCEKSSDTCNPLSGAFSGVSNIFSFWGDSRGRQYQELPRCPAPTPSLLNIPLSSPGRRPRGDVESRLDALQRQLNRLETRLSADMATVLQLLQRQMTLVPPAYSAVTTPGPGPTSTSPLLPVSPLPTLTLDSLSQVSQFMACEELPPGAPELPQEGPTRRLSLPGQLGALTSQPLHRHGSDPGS

Row | SMILES | Potency
1 | COC1CC(=C(c2cccs2)c2cccs2)C[N+](C)(C)C1 (stereo not drawn) | inactive
2 | CCC1(c2ccccc2)C(=O)N(COC)C(=O)N(COC)C1=O | inactive
3 | C=C(C)[C@H]1CN[C@H](C(=O)O)[C@H]1CC(=O)O | inactive
4 | CCCCCN(C)CCC(O)(P(=O)(O)O)P(=O)(O)O | inactive
5 | Clc1ccc2c(c1)C(c1ccccc1)=NCc1nncn1-2 | inactive
6 | C=CCN1C[C@H](C)N([C@H](c2ccc(C(=O)N(CC)CC)cc2)c2cccc(OC)c2)C[C@H]1C | 3.98 µM (active)
7 | CCCCCCCCCC(=O)O[C@H]1CC[C@H]2[C@@H]3CCC4=CC(=O)CC[C@@H]4[C@H]3CC[C@]12C | inactive
8 | c1ccc2c(c1)sc1ccccc12 | inactive
9 | CN=C1CN(O)C(c2ccccc2)=c2cc(Cl)ccc2=N1 | inactive
10 | C[C@](O)(CS(=O)(=O)c1ccc(F)cc1)C(=O)Nc1ccc(C#N)c(C(F)(F)F)c1 | inactive
11 | Cc1nnc2n1-c1ccc(Cl)cc1C(c1ccccc1Cl)=NC2 | inactive
12 | C[C@]12CC[C@@H]3c4ccc(OC(=O)N(CCCl)CCCl)cc4CC[C@H]3[C@@H]1CC[C@@H]2O | inactive
13 | O=C(O)/C=C\C(=O)O | inactive
14 | CC(=O)NC1CCSC1=O (stereo not drawn) | inactive
15 | O=C(N/N=C/c1ccc([N+](=O)[O-])o1)c1cc([N+](=O)[O-])cc([N+](=O)[O-])c1O | inactive
16 | O=[N+]([O-])O[C@H]1CO[C@H]2[C@@H]1OC[C@H]2O[N+](=O)[O-] | inactive
17 | CN1C(=O)NC(=O)C(C)(C2=CCCCC2)C1=O (stereo not drawn) | inactive
18 | CNC(C)(C)Cc1ccccc1 | inactive
